The values that follow come from PubChem BioAssay (NCATS).

The target in experiment [1] is Rap guanine nucleotide exchange factor 3 (Homo sapiens) (UniProt O95398). In words: Confirmatory qHTS for antagonist of cAMP-regulated guanine nucleotide exchange factor 3 (EPAC1) (AID 1645880).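 For activity, negative = inhibition: plate controls were DMSO only for no effect and full effect of the ATA control for full effect.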 Note: nearly all actives have a fitted effect of over 55% in size. Note: potency is the fitted concentration of half-maximal effect. The conditions noted are these: EPAC1 Rap1B-BODIPY-GDP exchange, fluorescence; activity, negative = inhibition: at 115 µM (top of the series). In short, it runs like this:
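Nucleotide exchange uses 100 nM EPAC1, 250 nM RAP1B-BODIPY-GDP and 50 uM GDP, with compounds in a concentration-titration series. After 5 min at room temperature, fluorescence (480 nm ex/540 nm em) is read every 5 min for 30 min. Data are normalized to control ATA and DMSO.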
(In general: qHTS replaces the single test concentration by a dilution series.)

Experiment [2] addresses Rap guanine nucleotide exchange factor 4 (Homo sapiens) (UniProt Q8WZA2). The experiment in a line: Confirmatory qHTS for agonist of cAMP-regulated guanine nucleotide exchange factor 4 (EPAC2) (AID 1645884). For activation: % is set by controls: 0 for no effect and ±100 for the full control effect. Note: nearly all actives have a fitted effect of over 65% in size. Note: potency is the fitted concentration of half-maximal effect.
Experiment [3] shares this target. In words: Confirmatory qHTS for antagonist of cAMP-regulated guanine nucleotide exchange factor 4 (EPAC2) (AID 1645885). For activity change, negative = inhibition: % is set by controls: 0 for no effect and ±100 for the full control effect. Note: nearly all actives have a fitted effect of over 25% in size. Note: potency is the fitted concentration of half-maximal effect.
Experiment [4] deals with Rap guanine nucleotide exchange factor 3 (Homo sapiens) (UniProt O95398). The experiment in a line: Counterscreen qHTS for antagonist of cAMP-regulated guanine nucleotide exchange factor 3 (EPAC1) (AID 1645888).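 Note: fluorescence loss as bound BODIPY-GDP is released from Rap1B; % of control where 0% means no effect.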 In short, it runs like this:
(§1)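 Rap1B–BODIPY-GDP (250 nM) with 50 uM GDP; compounds pin-transferred to 9.74 nM–152 uM final (activator) or from 7.32 nM upwards (inhibitor). Fluorescence Ex/Em 480/540 nm read at 5 and 30 min, then after adding cAMP or buffer, at room temperature.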

Experiment [5] shares this target. In words: Counterscreen qHTS for agonist of cAMP-regulated guanine nucleotide exchange factor 3 (EPAC1) (AID 1645889). For activation: % of control where 0% means no effect. Note: nearly all actives have a fitted effect of over 40% in size. Note: potency is the fitted concentration of half-maximal effect. In short, it runs like this: as §1
(A counterscreen serves to expose hits that act by an unwanted route or on another target.)

In experiment [6] the target is Tumor susceptibility gene 101 protein (Homo sapiens) (UniProt Q99816). The experiment in a line: qHTS Assay for Iinhibitors of HIV-1 Budding by Blocking the Interaction of PTAP/TSG101: Hit Validation (AID 651600). Note: nearly all actives have a fitted effect of over 70% in size. Note: potency is the fitted concentration of half-maximal effect. In short, it runs like this:
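Displacement of a FITC-labeled PTAP-motif peptide (50 nM) from the Tsg101 binding domain (10 uM) was monitored by fluorescence polarization after a 20 min room-temperature incubation.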

Experiment [7] is described as follows: Stat Signaling Pathway (AID 446; active = well fitted curve in either direction with a large enough effect, not every such curve was filed as active;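 note: ME-180 cervical cancer cells given 40 pM IL-6 alongside compound; SIE-controlled beta-lactamase reporter measured as 460/530 nm FRET emission ratio; % is set by controls: 0 for no effect and ±100 for the full control effect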). Put shortly: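 IL-6/STAT signaling read in ME-180 cells via an SIE beta-lactamase reporter. Stimulus was 40 pM IL-6 (its AC50) for 5 hrs, so both activation and inhibition register.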
The target of experiment [8] is Glucocorticoid receptor (Homo sapiens) (UniProt P04150). The experiment in a line: GR-GFP Redistribution (AID 450;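 active = compounds whose dose series gives a full or clear partial fitted curve of increased nuclear translocation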; note: potency is the fitted concentration of half-maximal effect). The settings on record: U2OS GR-GFP nuclear translocation, laser cytometry, 2 h.
Sequence of Glucocorticoid receptor (Homo sapiens) (P04150 whole entry, looked up): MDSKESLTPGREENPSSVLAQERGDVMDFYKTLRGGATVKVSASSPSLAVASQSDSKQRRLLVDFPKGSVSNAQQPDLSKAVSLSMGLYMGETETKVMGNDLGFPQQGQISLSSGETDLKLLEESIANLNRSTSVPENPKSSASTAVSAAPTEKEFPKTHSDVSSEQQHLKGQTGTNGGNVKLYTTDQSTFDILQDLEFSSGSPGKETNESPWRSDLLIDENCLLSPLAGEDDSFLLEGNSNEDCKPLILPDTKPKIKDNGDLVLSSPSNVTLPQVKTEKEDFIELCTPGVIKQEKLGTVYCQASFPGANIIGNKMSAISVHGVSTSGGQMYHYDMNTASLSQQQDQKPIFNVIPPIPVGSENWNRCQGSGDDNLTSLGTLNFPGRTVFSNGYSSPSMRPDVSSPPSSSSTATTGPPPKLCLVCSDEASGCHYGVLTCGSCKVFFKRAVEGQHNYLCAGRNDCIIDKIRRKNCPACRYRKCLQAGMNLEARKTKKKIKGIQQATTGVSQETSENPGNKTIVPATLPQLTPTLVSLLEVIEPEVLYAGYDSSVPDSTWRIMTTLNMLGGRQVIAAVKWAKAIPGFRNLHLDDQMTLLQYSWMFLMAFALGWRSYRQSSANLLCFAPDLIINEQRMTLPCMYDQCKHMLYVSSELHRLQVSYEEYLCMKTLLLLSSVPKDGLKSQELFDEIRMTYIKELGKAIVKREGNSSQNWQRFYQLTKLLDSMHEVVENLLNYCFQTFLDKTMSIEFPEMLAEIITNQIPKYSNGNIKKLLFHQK
A short description of experiment [9]: qHTS for Inhibitors of the vitamin D receptor (VDR): Hit Validation using a Texas Red Assay (AID 602201). Note: % is set by controls: 0 for no effect and ±100 for the full control effect. In short, it runs like this:
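Fluorescence polarization with 1.5 uM VDR-LBD, LG19078 and 7 nM Texas Red (final). After 2 hours at ambient temperature, read at Ex 595 nm/Em 615 nm.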

Unmarked numbers belong to inactive results. Inconclusive results are not listed. Activity calls are given as the source filed them. Unless noted, calls come from the whole dose curve; as a rule, active = well fitted curve in the direction sought with a large enough effect; inconclusive = small, poorly fitted or top-dose-only effect, or another doubt; inactive = no such curve, though single readings can be large; an effect the other way counts as inactive or inconclusive.

Sequence of Rap guanine nucleotide exchange factor 3 (Homo sapiens) (O95398 whole entry, looked up): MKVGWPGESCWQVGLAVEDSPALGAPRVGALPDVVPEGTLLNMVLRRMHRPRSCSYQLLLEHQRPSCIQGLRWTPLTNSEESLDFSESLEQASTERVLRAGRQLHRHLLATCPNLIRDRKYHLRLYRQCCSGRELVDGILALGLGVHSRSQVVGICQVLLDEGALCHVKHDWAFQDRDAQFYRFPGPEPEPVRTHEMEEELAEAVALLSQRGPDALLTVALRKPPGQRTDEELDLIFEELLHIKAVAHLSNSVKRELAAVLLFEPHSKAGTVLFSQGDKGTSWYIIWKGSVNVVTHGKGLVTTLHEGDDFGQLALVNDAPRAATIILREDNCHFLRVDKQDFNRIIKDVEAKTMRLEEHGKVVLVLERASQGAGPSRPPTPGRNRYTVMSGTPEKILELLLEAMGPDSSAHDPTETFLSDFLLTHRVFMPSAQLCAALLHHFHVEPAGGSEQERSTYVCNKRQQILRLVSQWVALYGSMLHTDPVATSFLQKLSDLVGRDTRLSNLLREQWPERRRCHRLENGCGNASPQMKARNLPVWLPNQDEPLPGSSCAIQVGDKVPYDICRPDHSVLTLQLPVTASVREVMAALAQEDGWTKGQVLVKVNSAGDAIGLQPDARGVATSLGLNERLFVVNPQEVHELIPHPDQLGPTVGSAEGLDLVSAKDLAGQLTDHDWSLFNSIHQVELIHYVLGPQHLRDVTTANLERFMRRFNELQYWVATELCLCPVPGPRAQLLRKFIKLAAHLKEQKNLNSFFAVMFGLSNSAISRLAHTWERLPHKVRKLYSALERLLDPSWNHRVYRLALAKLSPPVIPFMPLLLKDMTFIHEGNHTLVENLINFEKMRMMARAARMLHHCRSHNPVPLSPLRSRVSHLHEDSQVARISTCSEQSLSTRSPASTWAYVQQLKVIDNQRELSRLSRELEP
Sequence of Rap guanine nucleotide exchange factor 4 (Homo sapiens) (Q8WZA2 whole entry, looked up): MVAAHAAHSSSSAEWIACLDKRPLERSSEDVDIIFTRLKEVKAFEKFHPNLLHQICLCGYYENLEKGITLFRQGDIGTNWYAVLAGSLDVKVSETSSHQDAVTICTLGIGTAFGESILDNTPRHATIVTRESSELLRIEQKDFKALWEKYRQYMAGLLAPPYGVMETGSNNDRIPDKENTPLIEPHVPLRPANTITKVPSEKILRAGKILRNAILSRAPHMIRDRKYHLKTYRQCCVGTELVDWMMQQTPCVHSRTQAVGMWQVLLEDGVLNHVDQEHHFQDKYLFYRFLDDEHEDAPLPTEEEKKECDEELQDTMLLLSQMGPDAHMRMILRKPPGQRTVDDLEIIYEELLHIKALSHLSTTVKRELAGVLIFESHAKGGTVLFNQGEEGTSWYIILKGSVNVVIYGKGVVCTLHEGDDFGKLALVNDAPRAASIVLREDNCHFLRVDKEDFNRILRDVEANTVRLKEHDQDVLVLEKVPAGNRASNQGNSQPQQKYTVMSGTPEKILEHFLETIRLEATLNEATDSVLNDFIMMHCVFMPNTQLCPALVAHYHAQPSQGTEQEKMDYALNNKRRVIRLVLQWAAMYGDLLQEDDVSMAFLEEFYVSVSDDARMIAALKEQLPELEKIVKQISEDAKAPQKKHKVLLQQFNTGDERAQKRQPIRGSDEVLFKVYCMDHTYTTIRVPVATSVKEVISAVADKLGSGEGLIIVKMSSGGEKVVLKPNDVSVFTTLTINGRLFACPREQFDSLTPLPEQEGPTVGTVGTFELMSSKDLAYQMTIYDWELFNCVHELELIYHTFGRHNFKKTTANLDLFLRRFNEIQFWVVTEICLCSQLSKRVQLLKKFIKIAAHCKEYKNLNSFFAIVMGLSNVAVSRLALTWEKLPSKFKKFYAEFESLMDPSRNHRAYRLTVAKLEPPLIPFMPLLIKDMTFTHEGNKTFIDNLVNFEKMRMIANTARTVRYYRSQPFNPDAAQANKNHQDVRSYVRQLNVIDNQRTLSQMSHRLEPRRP
Sequence of Tumor susceptibility gene 101 protein (Homo sapiens) (Q99816 whole entry, looked up, the tested form may be a part): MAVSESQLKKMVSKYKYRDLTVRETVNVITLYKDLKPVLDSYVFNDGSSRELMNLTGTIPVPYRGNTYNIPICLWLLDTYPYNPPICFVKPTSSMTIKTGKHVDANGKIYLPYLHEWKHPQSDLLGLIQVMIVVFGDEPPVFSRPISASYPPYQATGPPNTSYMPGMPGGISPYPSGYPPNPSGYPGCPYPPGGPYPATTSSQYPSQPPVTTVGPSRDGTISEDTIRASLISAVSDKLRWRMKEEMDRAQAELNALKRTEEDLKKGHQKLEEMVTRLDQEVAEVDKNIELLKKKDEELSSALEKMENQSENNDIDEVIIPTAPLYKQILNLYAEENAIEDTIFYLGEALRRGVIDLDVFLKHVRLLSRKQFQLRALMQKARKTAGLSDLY

For `COc1ccc(NC(=O)/C(C#N)=C\c2ccc(OCc3ccc(C(=O)O)cc3)c(OC)c2)cc1`, the Potency in experiment [1] was 67.5 µM (active). Besides, the Potency result in experiment [2], in experiment [3], in [4] and in experiment [5] was “inactive” in each case.
For the molecule `O=C(Cc1nc2ccccc2[nH]c1=O)c1ccccc1`, the Potency result in experiment [1], in [3], in experiment [4] and in experiment [5] was “inactive” throughout. Moreover, the Potency in [2] is 100 µM (active).
Consider `COC(=O)c1c(SC)nc2ccccc2c1OCc1ccc(C)cc1C`, for which the Potency result in experiment [1], in experiment [2], in [3], in experiment [4] and in experiment [5] was “inactive” in each case.
`NC(=O)c1c(NC(=O)c2ccccc2)sc2c1CCN(Cc1ccccc1)C2`: the Potency result in experiment [1] and in [4] was “inactive” each time. Also, the Potency in experiment [2] was 112 µM (active); in [3] it was 84.9 µM (active); in experiment [5], 39.8 µM (active).
`N=C1/C(=C\c2coc3ccc(O)cc3c2=O)C(=O)N=C2SC=CN12`: the Potency result in experiment [1], in experiment [3] and in experiment [4] was “inactive” in each case. Besides, the Potency was 112 µM (active) in [2] and 44.7 µM (active) in experiment [5].
In the case of `CCCCCn1nc(-c2ccccc2)c2nc3ccccc3nc21`, the Potency result in [1] and in [3] was “inactive” in each case. In addition, the activation in experiment [2] was 2.69% [at 17.1 µM, percent relative to cAMP agonist control]; in [5], 10.8% [at 30.8 µM]. The activity change, negative = inhibition in experiment [4] is 19.6% [at 30.8 µM].
For `O=C(c1ccccc1)c1ccc(O)cc1O`, in experiment [6], the Potency was 5.8 µM (active). The Potency entry in [1] and in experiment [3] was “inactive” in each case. Besides, the activation in [2] was 17% [at 17.1 µM, percent relative to cAMP agonist control]; in experiment [5], 6.44% [at 30.8 µM]. In addition, the activity change, negative = inhibition in [4] was -16.9% [at 30.8 µM].
`O=c1oc2c3c4c(cc2c(C(F)(F)F)c1CCN1CCOCC1)CCCN4CCC3`: in experiment [7], the molecule was classed as inactive. In addition, the results for the Potency in experiment [8], in [2] and in experiment [5] were greater than 20.6 µM, 100 µM (active) and 17.8 µM (active), respectively. Also, the Potency result in experiment [1], in experiment [3] and in experiment [4] was “inactive” each time.
In the case of `COc1ccccc1CNc1cc(C)nc2nc(-c3ccc(C)cc3)nn12`, the Potency entry in [1], in experiment [2], in [3], in [4] and in experiment [5] was “inactive” in each case.
Take `O=C(O)c1ccccc1C1=Nc2ccc(O)cc2Oc2cc(O)ccc21`: the values for the Potency in experiment [6] and in experiment [5] were 13 µM (active) and 15.8 µM (active), respectively. Further, the Potency entry in experiment [1] and in experiment [3] was “inactive” throughout. Moreover, the activation in experiment [2] was 14.2% [at 17.1 µM, percent relative to cAMP agonist control]. Moreover, the activity change, negative = inhibition in experiment [4] is -1.01% [at 30.8 µM].
As to `O=C1c2cccc3c(N4CCCCC4)ccc(c23)C(=O)N1c1ccc(O)cc1`, the Potency entry in experiment [1], in [3], in experiment [4] and in experiment [5] was “inactive” throughout. Also, the Potency in experiment [2] was 112 µM (active).
As to `CC1=Nc2ccccc2/C1=C\c1nc(-c2ccc(F)cc2)oc1O`, the Potency is 29.1 µM (active) in experiment [6], 112 µM (active) in [2] and 25.1 µM (active) in [5]. The Potency result in experiment [1], in experiment [3] and in experiment [4] was “inactive” each time.
With `COc1ccc(C)cc1CN1C(=O)c2ccccc2C1=O`, the Potency entry in experiment [1] and in [3] was “inactive” in each case. The activation in experiment [2] is -0.218% [at 17.1 µM, percent relative to cAMP agonist control]; in [5], 12.1% [at 30.8 µM]. Also, the activity change, negative = inhibition in [4] is -7.92% [at 30.8 µM].
Turning to `COc1ccccc1NC(=O)/C(C#N)=C/c1cc([N+](=O)[O-])ccc1N1CCCC1`, the Potency in experiment [6] is 14.6 µM (active); in experiment [2] it was 112 µM (active); in experiment [3], 75.7 µM (active). The Potency entry in [1] and in experiment [4] was “inactive” each time.
For `COc1cc(/C=C(\C#N)c2nc3ccccc3o2)ccc1O`, the Potency result in experiment [1] and in experiment [3] was “inactive” in each case. Moreover, the activation in experiment [2] is 7.08% [at 17.1 µM, percent relative to cAMP agonist control]; in experiment [5] it was 23.5% [at 30.8 µM]. Also, in experiment [4], the activity change, negative = inhibition is 3.99% [at 30.8 µM].
Turning to `COc1ccccc1NC(=O)c1sc2nc(Cc3ccccc3)cc(C(F)(F)F)c2c1N`, in [6], the Potency was 13 µM (active). In addition, the Potency entry in experiment [1] and in experiment [3] was “inactive” in each case. The activation in [2] was -0.606% [at 17.1 µM, percent relative to cAMP agonist control]. Moreover, the activity change, negative = inhibition in experiment [4] was -9.81% [at 30.8 µM].
With `COc1ccc(NC2c3ccccc3C(=O)N2c2ccccn2)cc1Cl` (centres undefined), the Potency entry in experiment [1], in experiment [2], in experiment [3], in [4] and in [5] was “inactive” in each case.
`CCN(CC)c1ccc2cc(-c3nnc(-c4ccncc4)o3)c(=O)oc2c1`: the result in experiment [7] was inactive. The Potency in experiment [8] was 3.51 µM (active); in experiment [2] it was 100 µM (active); in experiment [3] it was 75.7 µM (active). For the same molecule, the Potency result in experiment [6], in [1] and in experiment [4] was “inactive” throughout.
As for `COc1cc(/C=C2/C(=O)c3cccc([N+](=O)[O-])c3C2=O)c(Br)cc1O`, the Potency entry in experiment [9], in experiment [2] and in [4] was “inactive” in each case. In addition, the figures for the Potency in experiment [1] and in experiment [5] were 23.9 µM (active) and 31.6 µM (active), respectively. In addition, the outcome in experiment [3] was “inactive; activator; fitted 0.0301 uM [at 12.7 µM]”.
In the case of `CCC1(c2ccccc2)NC(=O)N(CC(=O)Nc2ccc(OC)nc2)C1=O` (centres undefined), the Potency in experiment [6] is 18.3 µM (active). In addition, the Potency result in experiment [1] and in experiment [3] was “inactive” throughout. The activation in [2] was 15.1% [at 17.1 µM, percent relative to cAMP agonist control]; in experiment [5], 14.8% [at 30.8 µM]. In addition, in experiment [4], the activity change, negative = inhibition is -15.6% [at 30.8 µM].
